Results reported in the supplement of paper PMC10646978.
± gives the standard deviation.

Experiments:
Conditions in all cases: modulator concentration 10 µM
[1] = tested on: RAW-Dual (murine macrophage reporter line); experiment: NF-kB reporter (SEAP) activity fold change vs agonist alone; higher = enhanced NF-kB activity
In short: (§1)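 RAW-Dual murine macrophage reporter cells were seeded at 50 000 per well in 384-well plates and pre-incubated 1 hour at 37 °C with compound pin-transferred to 10 μM final. After 1 hour, a PRR agonist was added and cells incubated overnight. Supernatant NF-κB (SEAP, QUANTI-Blue, 620 nm absorbance) and IRF (Lucia luciferase, QUANTI-Luc, luminescence) signals were divided by the mean agonist-only control on the same plate to give fold change. Two replicate plates were averaged, with errors by propagation.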

[2] = tested on: RAW-Dual (murine macrophage reporter line); experiment: IRF reporter (Lucia luciferase) activity fold change vs agonist alone; higher = enhanced IRF activity
In short: as §1

[3] = tested on: RAW-Dual (murine macrophage reporter line); experiment: viability score (confluency relative to resting cells, overnight) (fraction); higher = more viable, active = viable (0.7 or more)
In short: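 A compound met the cutoff when both of two confluency masks exceeded 70% of resting cells. Those masks were made with IncuCyte software from IncuCyte images of RAW-Dual macrophages treated overnight at 10 μM final. This is the basis of the viability score, which is confluency relative to resting cells.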

[4] = agonist: CpG ODN 1826 0.5 ug/mL

SMILES | NF-kB reporter [1, 4] | NF-kB reporter ([1]; agonist: LPS 0.1 ug/mL) | NF-kB reporter ([1]; agonist: MPLA […]) | IRF reporter ([2]; agonist: 3'3'-cGAMP 10 ug/mL) | IRF reporter ([2]; agonist: LPS 0.1 ug/mL) | IRF reporter ([2]; agonist: MPLA […]) | viability score [3]
O=C(Nc1cc(C(F)(F)F)cc(C(F)(F)F)c1)c1ccco1 | 0.816 ± 0.11 | 1.07 ± 0.061 | 1.02 ± 0.072 | 0.715 ± 0.019 | 1.07 ± 0.23 | 0.89 ± 0.15 | 1.01 (active)
COc1ccc(-n2ncc3c(Nc4cc(OC)c(OC)c(OC)c4)ncnc32)cc1 | 1.13 ± 0.05 | 0.938 ± 0.078 | 1.09 ± 0.085 | 0.821 ± 0.044 | 1.04 ± 0.26 | 1.28 ± 0.45 | 0.887 (active)
ON=C1ON=C(c2ccccc2)C1=NO | 0.867 ± 0.067 | 0.775 ± 0.038 | 0.875 ± 0.078 | 0.176 ± 0.0086 | 1.29 ± 0.078 | 1.42 ± 0.13 | 0.998 (active)
CCCCC1(C)OC(=O)C(=Cc2ccc(OC)c([N+](=O)[O-])c2)C(=O)O1 (configuration not stated) | 0.994 ± 0.17 | 1.07 ± 0.11 | 0.951 ± 0.086 | 0.966 ± 0.038 | 1.16 ± 0.13 | 1.25 ± 0.15 | 1 (active)
O=S(=O)(Cc1cccc(F)c1)N1C2CCC1CC(Oc1cccnc1)C2 (configuration not stated) | 1.18 ± 0.07 | 1.1 ± 0.099 | 1.04 ± 0.054 | 0.986 ± 0.04 | 1.06 ± 0.052 | 1.04 ± 0.1 | 1 (active)
CCCCCCCCCCCC(CC1OC(=O)C1CCCCCC)OC(=O)C(CC(C)C)NC=O (configuration not stated) | 1.55 ± 0.37 | 1.04 ± 0.092 | 0.364 ± 0.07 | 0.475 ± 0.023 | 1.61 ± 0.19 | 0.197 ± 0.065 | 0.943 (active)
CN(C)c1ncc(NC(=O)c2ccc(Oc3ncccn3)cc2)c(N(C)C)n1 | 0.856 ± 0.086 | 0.953 ± 0.075 | 0.849 ± 0.065 | 0.991 ± 0.053 | 1.2 ± 0.083 | 1.08 ± 0.14 | 0.985 (active)
CC(C)(C)c1ccc(-c2nc(-c3cccc([N+](=O)[O-])c3)no2)cc1 | 1.06 ± 0.1 | 0.972 ± 0.091 | 0.964 ± 0.025 | 1.02 ± 0.071 | 1.01 ± 0.098 | 1.05 ± 0.17 | 0.995 (active)
O=C(Nc1ccc(NS(=O)(=O)c2ccc(Cl)cc2)cc1)c1ccccc1 | 1 ± 0.082 | 1.03 ± 0.091 | 0.911 ± 0.07 | 0.977 ± 0.03 | 1.26 ± 0.091 | 0.955 ± 0.3 | 1.02 (active)
Clc1ccccc1C=NNc1nc(-c2ccccc2)cc(-c2ccccc2)n1 | 1.15 ± 0.11 | 1.1 ± 0.073 | 1.79 ± 0.07 | 1.2 ± 0.23 | 1.04 ± 0.065 | 1.65 ± 0.29 | 1 (active)
Cn1ccc(C(=O)Nc2nc(C(C)(C)C)cs2)n1 | 0.805 ± 0.063 | 1 ± 0.082 | 1.19 ± 0.083 | 0.993 ± 0.055 | 1.31 ± 0.18 | 1.57 ± 0.44 | 0.675 (inactive)
Cc1sccc1-c1csc(Nc2cccnc2)n1.Cl | 0.603 ± 0.028 | 0.918 ± 0.075 | 1.16 ± 0.21 | 0.6 ± 0.029 | 1.19 ± 0.23 | 1.62 ± 0.53 | 0.902 (active)
Cn1ccnc1Sc1nc(Nc2cccc(Cl)c2)nc(N2CCOCC2)n1 | 0.519 ± 0.045 | 1.03 ± 0.12 | 1.21 ± 0.13 | 0.474 ± 0.019 | 1.24 ± 0.14 | 1.09 ± 0.23 | 1.01 (active)
CC(C)CCn1c(COc2ccccc2)nc2ccccc21 | 0.892 ± 0.067 | 1.02 ± 0.078 | 0.995 ± 0.028 | 0.914 ± 0.033 | 1.04 ± 0.048 | 1.09 ± 0.1 | 0.999 (active)
Fc1ccc(Nc2nc(NN=Cc3ccccc3F)nc(N3CCCCC3)n2)cc1 | 1.41 ± 0.13 | 0.987 ± 0.12 | 1.02 ± 0.096 | 1.16 ± 0.081 | 1.26 ± 0.18 | 1.74 ± 0.28 | 1.01 (active)
O=S(=O)(NC1CC1)c1cnn(-c2ccccc2)c1 | 0.903 ± 0.048 | 0.908 ± 0.073 | 1.08 ± 0.079 | 1.07 ± 0.062 | 1.3 ± 0.3 | 1.52 ± 0.57 | 0.964 (active)
CCn1nccc1C(=O)N1CCN(S(C)(=O)=O)CC1 | 1.02 ± 0.066 | 0.929 ± 0.092 | 0.991 ± 0.028 | 1.01 ± 0.069 | 0.994 ± 0.061 | 0.847 ± 0.13 | 1 (active)
CN(c1ccccc1)c1nnc(C(C)(C)C)c(=O)[nH]1 | 1.05 ± 0.079 | 0.951 ± 0.076 | 1.01 ± 0.048 | 1.03 ± 0.039 | 0.908 ± 0.11 | 0.863 ± 0.24 | 0.994 (active)
Clc1ccc(-c2nc(-c3ccc(I)cc3)[nH]c2-c2ccc(Cl)cc2)cc1 | 0.641 ± 0.049 | 0.91 ± 0.1 | 0.985 ± 0.1 | 0.929 ± 0.082 | 1.19 ± 0.24 | 1.27 ± 0.3 | 1.02 (active)
O=C(Cc1ccc([N+](=O)[O-])cc1)NN=Cc1ccncc1 | 0.864 ± 0.26 | 1.08 ± 0.098 | 1.03 ± 0.16 | 0.964 ± 0.038 | 1.15 ± 0.18 | 1.44 ± 0.42 | 1 (active)
NS(=O)(=O)C#Cc1ccccc1 | 0.0641 ± 0.011 | 0.0588 ± 0.0047 | 0.159 ± 0.013 | 0.0153 ± 0.0016 | 0.0325 ± 0.0031 | 0.0392 ± 0.0098 | 0.7 (active)
O=C(NCc1ccco1)C(=Cc1ccc(-c2ccccc2Cl)o1)NC(=O)c1ccccc1 | 0.57 ± 0.044 | 0.745 ± 0.052 | 0.791 ± 0.07 | 0.476 ± 0.022 | 0.859 ± 0.07 | 0.942 ± 0.11 | 0.996 (active)
COC(=O)C1=CN(CC2CCCO2)C=C(C(=O)OC)C1c1ccc(OC)cc1 (configuration not stated) | 1.1 ± 0.063 | 1.04 ± 0.079 | 1.09 ± 0.036 | 0.913 ± 0.037 | 0.993 ± 0.057 | 1.04 ± 0.1 | 0.993 (active)
Cc1cccc(Oc2ccc(NC(=O)c3ccco3)cc2)c1 | 0.777 ± 0.18 | 0.981 ± 0.081 | 1 ± 0.095 | 0.516 ± 0.037 | 1.07 ± 0.24 | 1.27 ± 0.14 | 0.97 (active)
Cc1cccc(-c2nn3c(c2-c2ccnc4ccc(C(N)=O)cc24)CCC3)n1 | 1.08 ± 0.046 | 1.22 ± 0.1 | 1.46 ± 0.12 | 0.903 ± 0.042 | 0.976 ± 0.16 | 1.12 ± 0.28 | 0.99 (active)
COc1ccc(C2C3=C(CC(c4ccccc4)CC3=O)Nc3ccccc3N2C(=O)C(C)C)cc1OC (configuration not stated) | 1.02 ± 0.089 | 1.05 ± 0.063 | 1.01 ± 0.071 | 1.02 ± 0.025 | 1.56 ± 0.21 | 1.2 ± 0.087 | 1.01 (active)
